Measurements published in PubChem BioAssay (NCATS).
Inconclusive results are not listed. The source made the active and inactive calls. Unless noted, calls follow the shape of the dose curve; as a rule, active = well fitted curve in the direction sought with a large enough effect; inconclusive = small, poorly fitted or top-dose-only effect, or another doubt; inactive = no such curve, though single readings can be large; an effect the other way counts as inactive or inconclusive.

How the values were obtained:
[1] = molecular target: Lysosomal acid glucosylceramidase (Homo sapiens) (UniProt P04062); assay: Glucocerebrosidase-p2 (AID 348; in the data active = potency below about 10 µM; also: potency is read from the fitted curve at half-maximal effect); settings: purified GBA, blue fluorogenic substrate, 40 min
Sequence of Lysosomal acid glucosylceramidase (Homo sapiens) (P04062 whole entry, looked up): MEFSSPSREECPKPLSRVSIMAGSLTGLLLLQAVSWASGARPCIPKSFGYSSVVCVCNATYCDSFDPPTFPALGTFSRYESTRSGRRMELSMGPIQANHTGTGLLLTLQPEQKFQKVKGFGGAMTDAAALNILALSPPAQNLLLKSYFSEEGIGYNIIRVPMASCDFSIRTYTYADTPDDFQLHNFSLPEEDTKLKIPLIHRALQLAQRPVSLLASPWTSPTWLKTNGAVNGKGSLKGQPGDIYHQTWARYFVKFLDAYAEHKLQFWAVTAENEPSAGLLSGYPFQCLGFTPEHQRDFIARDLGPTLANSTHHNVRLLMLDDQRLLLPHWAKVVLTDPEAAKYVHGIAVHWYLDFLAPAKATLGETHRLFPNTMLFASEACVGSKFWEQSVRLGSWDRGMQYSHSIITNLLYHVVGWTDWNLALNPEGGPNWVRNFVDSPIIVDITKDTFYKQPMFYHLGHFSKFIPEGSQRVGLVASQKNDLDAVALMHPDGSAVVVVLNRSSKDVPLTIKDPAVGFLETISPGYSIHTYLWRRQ
In short: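 Compounds titrated from 0.6 nM upwards against 0.2 nM enzyme in pH 5.9 citric acid/KH2PO4, taurocholate, tween-20; blue fluorogenic substrate 80 uM, 40 min room temperature, stopped and read Ex 365/Em 440 for AC50.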

[2] = AP1 Signaling Pathway (AID 357; active = well fitted curve in either direction with a large enough effect, not every such curve was filed as active;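 also: ME-180 reporter cells stimulated with EGF at its EC50 level; % is scaled to controls: 0 for no effect and ±100 for the full control effect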); settings: ME-180 AP-1-bla reporter, EGF-induced, beta-lactamase ratio, 5 h; at 7.69 µM (top of the series) unless noted
In short: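 AP-1-bla ME-180 cells, Opti-MEM + 0.5% dialyzed FBS, plated overnight 37 °C. Cpd titration + EC50 EGF, 5 h 37 °C. CCF4 2.5 h RT; ex 405, em 460/530 ratio → %activity, AC50.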

[3] = molecular target: Cytochrome P450 1A2 (Homo sapiens) (UniProt P05177); assay: p450-cyp1a2 (AID 410; calls by dose curve; also: potency is read from the fitted curve at half-maximal effect); settings: recombinant CYP1A2, luciferin-ME demethylation, luminescence; series mostly up to 57 µM
Sequence of Cytochrome P450 1A2 (Homo sapiens) (P05177 whole entry, looked up): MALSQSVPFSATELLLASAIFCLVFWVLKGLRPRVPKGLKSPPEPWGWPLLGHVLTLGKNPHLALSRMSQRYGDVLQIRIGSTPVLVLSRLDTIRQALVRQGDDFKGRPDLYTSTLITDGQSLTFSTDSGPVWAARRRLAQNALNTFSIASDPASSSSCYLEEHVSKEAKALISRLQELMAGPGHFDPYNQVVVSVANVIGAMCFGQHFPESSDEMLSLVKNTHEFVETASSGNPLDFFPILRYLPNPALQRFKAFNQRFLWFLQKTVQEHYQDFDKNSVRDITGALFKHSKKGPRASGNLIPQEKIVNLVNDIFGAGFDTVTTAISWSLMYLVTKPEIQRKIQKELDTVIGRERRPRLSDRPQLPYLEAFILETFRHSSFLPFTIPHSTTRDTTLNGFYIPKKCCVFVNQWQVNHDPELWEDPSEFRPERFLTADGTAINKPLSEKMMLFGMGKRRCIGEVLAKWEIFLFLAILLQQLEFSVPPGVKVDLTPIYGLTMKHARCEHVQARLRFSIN
In short: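 Luminescent readout of luciferin formed from Luciferin-ME by human CYP1A2; data normalized against complete inhibition by 57 uM furafylline. Enzyme 20nM, substrate 100uM at Km, 100mM KPO4 buffer, 60 min reaction at room temperature.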

[4] = NFAT Signaling Pathway (AID 444; active = well fitted curve in either direction with a large enough effect, not every such curve was filed as active;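 also: carbachol stimulus at about its EC50 of 1 µM final; % is scaled to controls: 0 for no effect and ±100 for the full control effect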); settings: Jurkat NFAT-bla M1, carbachol, beta-lactamase ratio, 5 h; at 7.69 µM (top of the series) unless noted
In short: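 Jurkat cells with NFAT-driven β-lactamase reporter and co-expressed M1 receptor, stimulated with carbachol (final 1 uM, ~EC50), compound titration, 5 h at 37 °C. CCF4 loaded 1 h at RT; 460/530 nm ratio gave %activity and AC50.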

[5] = Stat Signaling Pathway (AID 446; active = well fitted curve in either direction with a large enough effect, not every such curve was filed as active;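 also: ME-180 cervical cancer cells given 40 pM IL-6 alongside compound; SIE-controlled beta-lactamase reporter measured as 460/530 nm FRET emission ratio; % is scaled to controls: 0 for no effect and ±100 for the full control effect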); settings: ME-180 SIE beta-lactamase reporter, IL-6 stimulated, 5 h; at 7.69 µM (top of the series) unless noted
In short: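 ME-180 SIE-bla cells; overnight plating; cpd + IL-6 40 pM, 5 h, 37 C; LiveBLAzer 2.5 h RT; 460/530 nm emission ratio. Normalized to 300 pM IL-6 and 125 nM JAK inhibitor controls.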

[6] = molecular target: Glucocorticoid receptor (Homo sapiens) (UniProt P04150); assay: GR-GFP Redistribution (AID 450;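 active = compounds whose dose series gives a full or clear partial fitted curve of increased nuclear translocation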; also: potency is read from the fitted curve at half-maximal effect); settings: U2OS GR-GFP nuclear translocation, laser cytometry, 2 h
Sequence of Glucocorticoid receptor (Homo sapiens) (P04150 whole entry, looked up, the tested form may be a part): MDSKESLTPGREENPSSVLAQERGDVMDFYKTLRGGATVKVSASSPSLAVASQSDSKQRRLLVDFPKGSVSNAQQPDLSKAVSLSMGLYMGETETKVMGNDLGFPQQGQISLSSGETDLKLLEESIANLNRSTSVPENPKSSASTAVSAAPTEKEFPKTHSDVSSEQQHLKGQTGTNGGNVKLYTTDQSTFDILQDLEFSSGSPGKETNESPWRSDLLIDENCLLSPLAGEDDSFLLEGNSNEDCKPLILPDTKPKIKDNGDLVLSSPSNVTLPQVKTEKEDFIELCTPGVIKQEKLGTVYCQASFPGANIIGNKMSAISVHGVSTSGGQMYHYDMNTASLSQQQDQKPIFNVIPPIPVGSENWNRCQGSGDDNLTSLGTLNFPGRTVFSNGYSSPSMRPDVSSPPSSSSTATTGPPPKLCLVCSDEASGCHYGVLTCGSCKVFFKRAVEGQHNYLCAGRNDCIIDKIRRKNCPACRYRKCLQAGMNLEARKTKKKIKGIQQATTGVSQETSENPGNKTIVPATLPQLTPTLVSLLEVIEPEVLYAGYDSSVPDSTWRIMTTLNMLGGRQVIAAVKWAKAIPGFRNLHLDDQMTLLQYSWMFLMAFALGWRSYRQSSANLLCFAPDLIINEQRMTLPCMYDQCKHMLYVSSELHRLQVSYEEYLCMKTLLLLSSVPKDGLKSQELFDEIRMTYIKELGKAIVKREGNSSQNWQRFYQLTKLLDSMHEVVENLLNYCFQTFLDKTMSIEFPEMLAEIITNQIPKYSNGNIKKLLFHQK

[7] = molecular target: Glucocorticoid receptor (Homo sapiens) (UniProt P04150); assay: GR-EFC Redistribution (AID 451; calls by dose curve; also: potency is read from the fitted curve at half-maximal effect); settings: CHO-K1 GR-EFC translocation, beta-gal luminescence, 2 h
In short: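 CHO-K1 cells expressing nuclear EA and GR-ED fragments of b-gal; compounds titrated up to 46 uM final, 2 h at 37 C. GR nuclear translocation read as complemented b-gal luminescence after 1 h RT detection.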

[8] = molecular target: Mitogen-activated protein kinase 10 (Mus musculus) (UniProt Q61831); assay: JNK3 AlphaScreen Assay (AID 530; active = well fitted curve in either direction with a large enough effect, not every such curve was filed as active;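 also: kinase came from lysate of stimulated human HepG2 cells; signal reports phosphorylation of biotinylated GST-cJun 1-79 at Ser73 with 10 µM ATP; % is scaled to controls: 0 for no effect and ±100 for the full control effect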); settings: JNK3 lysate, c-Jun phosphorylation; series mostly up to 57.1 µM
In short: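 Pre-activated (IL-1β/TNFα) JNK3 in HepG2 lysates phosphorylates biotin-GST-cJun(1-79), 10 uM ATP; anti-phospho-cJun(Ser73) AlphaScreen read at room temperature, pH 7.6 Tris buffer. Compounds pre-incubated 15 min as titrations.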

[9] = molecular target: Cytochrome P450 3A4 (Homo sapiens) (UniProt P08684); assay: qHTS Assay for Activators of Cytochrome P450 3A4 (AID 885); settings: recombinant CYP3A4, Luciferin-PPXE luminescence, 60 min; series mostly up to 57.1 µM; also: nearly all actives have a fitted effect of over 65% in size
Sequence of Cytochrome P450 3A4 (Homo sapiens) (P08684 whole entry, looked up): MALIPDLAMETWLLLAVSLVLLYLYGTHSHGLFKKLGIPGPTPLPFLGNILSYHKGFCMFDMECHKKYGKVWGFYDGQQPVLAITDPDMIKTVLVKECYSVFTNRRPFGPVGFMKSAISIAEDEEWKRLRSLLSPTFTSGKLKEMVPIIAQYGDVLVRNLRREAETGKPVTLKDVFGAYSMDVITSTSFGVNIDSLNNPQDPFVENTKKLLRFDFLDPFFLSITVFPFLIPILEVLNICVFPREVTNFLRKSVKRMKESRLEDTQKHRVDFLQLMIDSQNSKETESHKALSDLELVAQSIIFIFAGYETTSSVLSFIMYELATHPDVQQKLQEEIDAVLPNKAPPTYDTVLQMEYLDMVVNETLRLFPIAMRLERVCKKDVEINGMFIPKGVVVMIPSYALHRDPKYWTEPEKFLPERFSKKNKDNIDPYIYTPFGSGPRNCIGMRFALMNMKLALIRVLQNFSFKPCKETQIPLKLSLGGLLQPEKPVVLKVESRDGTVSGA
In short: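 20nM CYP3A4 + 25uM Luciferin-PPXE (=KM), 200mM KPO4; cpd 10 min RT; NADPH regen, 60 min RT; stop w/ detection buffer, 20 min; luminescence. Normalized to 57 uM ketoconazole.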

[10] = molecular target: Cytochrome P450 2C19 (Homo sapiens) (UniProt P33261); assay: qHTS Assay for Inhibitors and Substrates of Cytochrome P450 2C19 (AID 899); settings: recombinant CYP2C19, luciferin-H EGE luminescence; series mostly up to 57.1 µM; also: potency is read from the fitted curve at half-maximal effect; nearly all actives have a fitted effect of over 60% in size
Sequence of Cytochrome P450 2C19 (Homo sapiens) (P33261 whole entry, looked up): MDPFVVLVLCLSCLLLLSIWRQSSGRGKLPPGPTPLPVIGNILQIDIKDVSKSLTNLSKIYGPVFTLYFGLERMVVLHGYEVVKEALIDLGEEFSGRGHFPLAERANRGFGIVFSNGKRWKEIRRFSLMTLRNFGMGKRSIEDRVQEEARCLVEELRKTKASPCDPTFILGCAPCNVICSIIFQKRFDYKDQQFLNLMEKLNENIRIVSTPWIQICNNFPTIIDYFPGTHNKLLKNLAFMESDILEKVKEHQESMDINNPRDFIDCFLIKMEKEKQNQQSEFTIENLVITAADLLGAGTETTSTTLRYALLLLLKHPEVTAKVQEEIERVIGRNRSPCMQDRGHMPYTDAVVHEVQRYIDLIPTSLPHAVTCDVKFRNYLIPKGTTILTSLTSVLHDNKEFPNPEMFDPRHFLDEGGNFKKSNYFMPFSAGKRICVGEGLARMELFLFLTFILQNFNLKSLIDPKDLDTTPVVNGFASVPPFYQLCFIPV
In short: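 Luminescent read-out of luciferin formed from Luciferin-H EGE (10uM, equal to KM). Enzyme 5nM in 50mM KPO4; compound added, 10 min at 37C, then NADPH regenerating system for 60 min at 37C. Full inhibition defined by 57uM ketoconazole.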

[11] = molecular target: Dual specificity protein kinase CLK4 (Homo sapiens) (UniProt Q9HAZ1); assay: qHTS Assay for Inhibitors of CDC-like Kinase 4 (ADP-FP Assay) (AID 1795); settings: Transcreener ADP fluorescence polarization; series mostly up to 50 µM; also: nearly all actives have a fitted effect of over 60% in size; also: potency is read from the fitted curve at half-maximal effect
Sequence of Dual specificity protein kinase CLK4 (Homo sapiens) (Q9HAZ1 whole entry, looked up): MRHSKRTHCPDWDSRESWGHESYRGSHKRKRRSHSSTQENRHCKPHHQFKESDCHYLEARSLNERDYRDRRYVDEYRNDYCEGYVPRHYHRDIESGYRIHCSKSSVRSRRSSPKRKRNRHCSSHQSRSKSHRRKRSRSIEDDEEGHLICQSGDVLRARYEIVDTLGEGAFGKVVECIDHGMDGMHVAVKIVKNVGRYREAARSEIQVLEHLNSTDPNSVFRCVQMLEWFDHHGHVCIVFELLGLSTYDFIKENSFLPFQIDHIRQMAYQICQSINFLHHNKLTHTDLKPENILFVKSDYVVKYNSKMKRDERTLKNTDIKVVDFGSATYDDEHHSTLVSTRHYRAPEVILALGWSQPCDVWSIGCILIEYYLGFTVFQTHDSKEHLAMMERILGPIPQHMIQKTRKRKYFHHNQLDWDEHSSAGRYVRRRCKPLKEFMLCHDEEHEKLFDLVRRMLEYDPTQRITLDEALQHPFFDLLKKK
In short: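 Clk4 6.25 nM; RS peptide 100 uM; ATP 1 uM; 25 mM Tris pH 7.5, 10 mM MgCl2; 1 h reaction. ADP detected via antibody/orange tracer FP displacement; TG003 positive control.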

[12] = molecular target: Ubiquitin carboxyl-terminal hydrolase 1 (Homo sapiens) (UniProt O94782); assay: Inhibitors of USP1/UAF1: Pilot qHTS (AID 504865); settings: purified USP1/UAF1, Ub-rhodamine cleavage fluorescence; series mostly up to 54.9 µM;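 also: rhodamine fluorescence freed from ubiquitin-rhodamine substrate followed over time; top concentration of the series differs between compounds; % is scaled to controls: 0 for no effect and ±100 for the full control effect; nearly all actives have a fitted effect of over 35% in size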
Sequence of Ubiquitin carboxyl-terminal hydrolase 1 (Homo sapiens) (O94782 whole entry, looked up): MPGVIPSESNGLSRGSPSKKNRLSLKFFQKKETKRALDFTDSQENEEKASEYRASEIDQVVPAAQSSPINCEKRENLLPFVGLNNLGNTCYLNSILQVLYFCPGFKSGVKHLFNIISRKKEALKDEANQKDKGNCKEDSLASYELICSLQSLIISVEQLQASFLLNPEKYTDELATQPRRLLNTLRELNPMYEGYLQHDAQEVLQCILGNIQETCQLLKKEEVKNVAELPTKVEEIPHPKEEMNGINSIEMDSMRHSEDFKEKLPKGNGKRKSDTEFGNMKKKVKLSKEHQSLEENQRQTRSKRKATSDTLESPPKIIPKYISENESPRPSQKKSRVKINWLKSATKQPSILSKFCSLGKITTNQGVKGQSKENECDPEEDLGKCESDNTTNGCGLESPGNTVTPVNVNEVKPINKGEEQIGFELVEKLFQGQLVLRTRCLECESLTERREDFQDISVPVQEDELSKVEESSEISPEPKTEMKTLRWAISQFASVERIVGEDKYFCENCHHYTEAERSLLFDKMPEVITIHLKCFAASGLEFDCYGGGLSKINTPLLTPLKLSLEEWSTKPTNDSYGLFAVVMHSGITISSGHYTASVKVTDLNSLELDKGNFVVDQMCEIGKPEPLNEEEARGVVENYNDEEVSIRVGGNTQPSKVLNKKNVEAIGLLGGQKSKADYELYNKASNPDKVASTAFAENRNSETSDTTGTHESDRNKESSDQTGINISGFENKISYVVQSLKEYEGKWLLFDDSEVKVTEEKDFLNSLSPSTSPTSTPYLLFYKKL
In short: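 In 50mM HEPES pH 7.8 containing 0.5mM EDTA, 1mM TCEP, 0.1 mg/ml BSA and 0.01% Tween-20, 1nM USP1/UAF1 is exposed to compound for 15 min, then Ub-Rho (150nM final) is added and fluorescence is read over time.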

[13] = Primary qHTS for small molecule stabilizers of the endoplasmic reticulum resident proteome: Secreted ER Calcium Modulated Protein (SERCaMP) assay (AID 1508630); settings: SH-SY5Y GLuc-SERCaMP (Gaussia luciferase released on ER calcium loss) secretion, thapsigargin, luminescence; series mostly up to 38.4 µM; also: % is scaled to controls: 0 for no effect and ±100 for the full control effect
In short: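 GLuc-SERCaMP-expressing SH-SY5Y cells, pretreated 16 h with compound, are challenged with thapsigargin to empty ER calcium stores; after 4 h, coelenterazine is added directly to the medium and luminescence is imaged.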

[14] = molecular target: Cytochrome P450 3A4 (Homo sapiens) (UniProt P08684); assay: qHTS Assay for Inhibitors and Substrates of Cytochrome P450 3A4 (AID 884); settings: recombinant CYP3A4, Luciferin-PPXE luminescence; series mostly up to 57.1 µM; also: potency is read from the fitted curve at half-maximal effect; nearly all actives have a fitted effect of over 50% in size
In short: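 20 nM human CYP3A4 with 25 uM Luciferin-PPXE (at KM) in 200 mM KPO4, preincubated 10 min with compound; NADPH regeneration started a 60 min RT reaction. Luciferin detected by luminescence, normalized to 57 uM ketoconazole as full inhibition.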

[15] = molecular target: 3',5'-cyclic-AMP phosphodiesterase 4B (Homo sapiens) (UniProt Q07343); assay: qHTS Assay for Inhibitors of PDE-IV (AID 607; active = well fitted activation curve with a large enough effect in the main read-out, with a control signal flat, not every such curve was filed as active; also: % of control where 0% means no effect); settings: HEK293 ACTOne CNG channel cells, membrane potential fluorescence; series mostly up to 22.9 µM
Sequence of 3',5'-cyclic-AMP phosphodiesterase 4B (Homo sapiens) (Q07343 whole entry, looked up): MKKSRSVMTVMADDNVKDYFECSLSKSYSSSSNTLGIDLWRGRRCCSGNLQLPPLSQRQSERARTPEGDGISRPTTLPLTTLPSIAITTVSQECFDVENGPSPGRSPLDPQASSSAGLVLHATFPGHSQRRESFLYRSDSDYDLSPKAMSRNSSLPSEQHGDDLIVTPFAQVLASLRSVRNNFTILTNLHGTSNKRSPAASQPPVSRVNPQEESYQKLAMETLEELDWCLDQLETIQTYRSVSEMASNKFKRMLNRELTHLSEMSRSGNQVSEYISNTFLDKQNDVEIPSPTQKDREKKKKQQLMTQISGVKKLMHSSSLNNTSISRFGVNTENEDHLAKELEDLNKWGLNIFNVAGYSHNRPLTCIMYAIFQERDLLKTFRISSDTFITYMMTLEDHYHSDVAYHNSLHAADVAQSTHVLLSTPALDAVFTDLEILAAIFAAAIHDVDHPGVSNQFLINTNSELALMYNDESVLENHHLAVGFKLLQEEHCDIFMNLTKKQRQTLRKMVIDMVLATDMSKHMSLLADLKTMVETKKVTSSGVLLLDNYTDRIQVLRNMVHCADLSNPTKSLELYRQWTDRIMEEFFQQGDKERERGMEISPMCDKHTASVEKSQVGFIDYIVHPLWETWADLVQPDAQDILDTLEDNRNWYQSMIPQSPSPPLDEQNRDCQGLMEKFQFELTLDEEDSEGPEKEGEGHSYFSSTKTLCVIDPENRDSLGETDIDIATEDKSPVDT
In short: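 ACTOne HEK293 cells carry a modified cAMP-gated CNG channel and express endogenous PDE4; plated 1000 cells/well, compounds up to 22.9 uM final. Membrane-potential dye fluorescence (ex 535/em 590) was read; parental cells received 10 uM forskolin + 100 uM RO 20-1724.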

[16] = molecular target: Cytochrome P450 2D6 (Homo sapiens) (UniProt P10635); assay: qHTS Assay for Inhibitors and Substrates of Cytochrome P450 2D6 (AID 891); settings: recombinant CYP2D6, luciferin-ME EGE luminescence; series mostly up to 57.1 µM; also: potency is read from the fitted curve at half-maximal effect; nearly all actives have a fitted effect of over 60% in size
In short: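 Human CYP2D6 (5 nM) with 30 uM Luciferin-ME EGE (at Km) in 100 mM KPO4, compound preincubated 10 min, then NADPH regeneration system for 60 min at room temperature. Luciferin read by luminescence; normalized to 1.43 uM quinidine.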

O=c1c(-c2cccs2)nc2cncnc2n1-c1ccccc1
inactive: Potency [1] > 11.4 µM | activity change, negative = inhibition [2] -11.2% | activity change, negative = inhibition [4] -9.03% | activity, negative = inhibition [5] -0.182% | Potency [6] > 9.22 µM | Potency [7] > 46 µM | Potency [8] | Potency [9] | Potency [11] | Potency [12] | outcome [13]
active: Potency [3] 12.6 µM | Potency [10] 6.31 µM

COc1cccc(Cn2c(=O)c(-c3cccc(C#N)c3)nc3cnc(OC)nc32)c1
active: Potency [3] 10 µM
inactive: Potency [1] > 11.4 µM | activity change, negative = inhibition [2] -6.86% | activity change, negative = inhibition [4] -8.15% | activity, negative = inhibition [5] -4.38% | Potency [6] > 9.22 µM | Potency [7] > 46 µM | Potency [8] | Potency [9] | Potency [11] | Potency [12] | outcome [13]

COCCn1c(=O)c(-c2cccc(F)c2)nc2cncnc21
inactive: Potency [1] > 11.4 µM | activity change, negative = inhibition [2] -16% | activity change, negative = inhibition [4] -5.24% | activity, negative = inhibition [5] -1.12% | Potency [6] > 9.22 µM | Potency [7] > 46 µM | Potency [8] | Potency [9] | Potency [11] | Potency [12] | outcome [13]
active: Potency [3] 2 µM

c1ccc(Nc2ncncc2-c2ccoc2)cc1
active: Potency [3] 1 µM | Potency [14] 2 µM | Potency [11] 5.62 µM
inactive: Potency [1] > 11.4 µM | activity change, negative = inhibition [2] -25% | activity, negative = inhibition [5] 5.02% | Potency [7] > 46 µM | Potency [8] | Potency [9] | outcome [13]

N#Cc1cccc(-c2cncnc2NCCc2cnc[nH]2)c1
inactive: Potency [1] > 11.4 µM | activity change, negative = inhibition [2] -12% | activity change, negative = inhibition [4] 4.36% | activity, negative = inhibition [5] -1.18% | Potency [6] > 46 µM | Potency [7] > 46 µM | Potency [8] | Potency [15] | Potency [11] | Potency [12] | outcome [13]

c1ccc(CNc2ccnc(-c3cccnc3)n2)cc1
inactive: Potency [1] > 11.4 µM | activity change, negative = inhibition [2] -10.3% | activity change, negative = inhibition [4] 7.79% | Potency [6] > 46 µM | Potency [7] > 46 µM | Potency [8] | Potency [9] | Potency [11] | Potency [12] | outcome [13]
active: Potency [3] 0.251 µM | Potency [14] 0.631 µM | Potency [16] 1.26 µM | Potency [10] 2.51 µM

COc1ccccc1-c1nc(N(C)Cc2ccco2)c2ccccc2n1
inactive: Potency [1] > 11.4 µM | activity change, negative = inhibition [2] 27.9% | activity change, negative = inhibition [4] -21.3% | activity, negative = inhibition [5] 8.04% | Potency [6] > 46 µM | Potency [7] > 46 µM | Potency [8] | Potency [9] | Potency [11] | outcome [13]
active: Potency [3] 0.501 µM | Potency [14] 7.94 µM
